The record followed here is PubChem BioAssay.

Records with an inconclusive call do not appear. Activity calls are given as the source filed them.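 How the source made its calls, unless noted: active means viability at or below 10% of carrier control in both of two separate runs; inconclusive means viability at or below 10% in only one of the two runs; inactive means the rest.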

Assay [1] is described as follows: reducers of endogenous Her2 protein level, primary screen, SKBR3 breast tumor cells, AlphaScreen, ATP viability (AID 461;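 active means Her2 level under about 52% in both replicate screens, with viability over 70% of control, limit read from the data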;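 on Her2 level: lower value means less Her2 protein in the cells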;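 on viability: percent of carrier control wells set as 100% viability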). The settings on record: 18-24 h, measured here: SKBR3 viability, ATP luminescence, at 10 µM. (Alpha assays give light when donor and acceptor beads are brought close together.)
Assay [2] has as its target Receptor tyrosine-protein kinase erbB-2 (Homo sapiens) (UniProt P04626). The assay is described as above. The following applies: 18-24 h, at 10 µM, stronger effect = lower value.
Assay [3] is described as follows: SK-BR-3 cell growth inhibitors, pilot screen, 24 h, human (AID 572).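 Further: compound exposure lasted between 18 and 24 h rather than exactly 24 h; 100% = carrier-treated control wells.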 The settings on record: SK-BR-3 viability, CellTiter-Glo luminescence, at 10 µM, stronger effect = lower value. For orientation: Cellular ATP, detected with luciferase, serves as a proxy for viable cell number.
A short description of assay [4]: HUVEC growth inhibition – cell-based, human, primary screen (AID 575;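 active means viability at or below 30% in both replicate assays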;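 further: 100% = median of untreated cell wells with 0.1% DMSO on each plate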). The settings on record: HUVEC proliferation, CellTiter-Glo luminescence, 72 h; at 10 µM; stronger effect = lower value.
Assay [5] can be described thus: growth inhibitors of H69AR lung tumor, primary screen, human, duplicate replicates (AID 580;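 active means viability at or under a set limit in both replicates, limit being median viability minus 3 SD, cut at about 48% in these data, passing the limit was not always enough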;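 further: 100% = mean luminescence of untreated wells and 0% = no signal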). The following applies: H69AR lung tumor cells viability, ATP luminescence, 72 h; at 10 µM; stronger effect = lower value.
Assay [6] can be described thus: reversal of MRP1-mediated doxorubicin resistance, pilot screen, H69AR cells, doxorubicin co-treatment (AID 601;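 active means viability loss from added drug above about 55%, and viability with drug at most 40%, in both replicates, limit read from the data, passing the limit was not always enough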). The settings on record: CellTiter-Glo, 72 h, at 10 µM; for differential viability (reversal): stronger effect = higher value.
The nature of assay [7]: 384-well plate pilot, post-Golgi transport modulator project, inhibition of yeast transport mutant growth (AID 636; in the data active means inhibition above about 31%). The settings on record: absorbance 615 nm, about 18 h, stronger effect = higher value.
The nature of assay [8]: growth suppression of yeast trafficking mutant, preliminary HTS, modulators of trafficking downstream of Golgi apparatus project, 1536-format plate, OD 615 nm (AID 637; in the data active means inhibition above about 30%). The settings on record: yeast transport mutant growth, absorbance 615 nm, 18 h; stronger effect = higher value.
Assay [9] is described as follows: OD615 S. cerevisiae growth inhibition, permissive medium, pilot counter-assay, permissive growth control for S. cerevisiae lifespan shortening project (AID 705;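 active means growth inhibition above 25% in both replicates, a cutoff set 3 SD above the mean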). The settings on record: OD615, 24 h, at 10 µM, stronger effect = higher value.
Assay [10] can be described thus: Restrictive medium S. cerevisiae growth inhibition, OD615, pilot screen of yeast lifespan reduction project, restrictive growth control (AID 706;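 active means growth inhibition above a set limit, 3 SD over mean compound inhibition, in both replicates, cut at about 43% in these data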;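 further: modified DeaD lifespan yeast strain shifted to restrictive glucose medium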). The following applies: OD615, 48 h, at 10 µM, stronger effect = higher value.
Assay [11] can be described thus: viability gain of MRP-1-high H69AR cells under doxorubicin, pilot screen, MRP-1 activator project, CellTiter-Glo, duplicate (AID 807;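 active means viability increase at or above a cutoff of the median across tested compounds plus 3 SD, cut at about 8.5% in these data, passing the limit was not always enough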;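 further: compound pretreatment 18-22 h then 72 h combined with doxorubicin; 0% = doxorubicin alone and 100% = vehicle without doxorubicin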). The following applies: H69AR viability with doxorubicin, CellTiter-Glo luminescence; at 10 µM; stronger effect = higher value.
The nature of assay [12]: growth suppression of beta-catenin knockout HCT116, pilot screen, human colon tumor cells (AID 823;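 active means cell viability at or below a set limit in both duplicate runs, the limit being the all-compound median minus 4 SD, cut at about 23% in these data, passing the limit was not always enough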;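 further: 0% = wells killed by 20 µM Hyamine and 100% = untreated DMSO cell wells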). The settings on record: CellTiter-Glo, 60 h, at 10 µM, stronger effect = lower value.
Assay [13] in a line: growth suppression of PTEN-deleted HCT116, pilot screen, cell-based, HCT116 clonal line, CellTiter-Glo (AID 824;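 active means viability at or below 27.92% in each of two runs, the all-compound median minus 4 SD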;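 further: 0% = 20 µM Hyamine control and 100% = vehicle cell control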). The following applies: 60 h, at 10 µM, stronger effect = lower value.
Assay [14] is described as follows: inhibitors of the yeast RAM network, pilot screen, dse1pr::URA3 reporter, 5-FOA selection (AID 869;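 active means inhibition over a set limit, the all-compound mean plus 3 SD, in both replicate runs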;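 further: 0% = DMSO wells with no growth and 100% = 10 µM 1-NA-PP1 with full growth; RAM network block rescues cells from 5-FOA so hits raise OD615 growth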). The settings on record: S. cerevisiae dse1pr::URA3 5-FOA growth, OD615, 2 d; at 10 µM; stronger effect = higher value; strain carries analog-sensitive mutant Cbk1 kinase.
Assay [15] is described as follows: RAM signaling pathway blockade in yeast – S. cerevisiae, Pdr1DBD-CYC8 efflux-inhibited sensitized strain, primary screen (AID 1298;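 active means RAM network inhibition above 8.4% in each of two replicates, 3 SD over the compound average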;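 further: 0% = DMSO untreated cells without growth and 100% = 10 µM 1-NA-PP1 full growth; higher means more yeast growth rescued from 5-FOA killing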). The settings on record: S. cerevisiae cbk1-as DSE1-URA3 strain, 5-FOA growth OD615, 2 d; at 50 µM; stronger effect = higher value.
Setting [16] is: H69AR cells + 2 uM doxorubicin, measured here: viability with 2 uM doxorubicin, stronger effect = lower value.
[17] abbreviates: H69AR cells, compound alone cytotoxicity.

Chain of Receptor tyrosine-protein kinase erbB-2 (Homo sapiens) (P04626 whole entry, looked up): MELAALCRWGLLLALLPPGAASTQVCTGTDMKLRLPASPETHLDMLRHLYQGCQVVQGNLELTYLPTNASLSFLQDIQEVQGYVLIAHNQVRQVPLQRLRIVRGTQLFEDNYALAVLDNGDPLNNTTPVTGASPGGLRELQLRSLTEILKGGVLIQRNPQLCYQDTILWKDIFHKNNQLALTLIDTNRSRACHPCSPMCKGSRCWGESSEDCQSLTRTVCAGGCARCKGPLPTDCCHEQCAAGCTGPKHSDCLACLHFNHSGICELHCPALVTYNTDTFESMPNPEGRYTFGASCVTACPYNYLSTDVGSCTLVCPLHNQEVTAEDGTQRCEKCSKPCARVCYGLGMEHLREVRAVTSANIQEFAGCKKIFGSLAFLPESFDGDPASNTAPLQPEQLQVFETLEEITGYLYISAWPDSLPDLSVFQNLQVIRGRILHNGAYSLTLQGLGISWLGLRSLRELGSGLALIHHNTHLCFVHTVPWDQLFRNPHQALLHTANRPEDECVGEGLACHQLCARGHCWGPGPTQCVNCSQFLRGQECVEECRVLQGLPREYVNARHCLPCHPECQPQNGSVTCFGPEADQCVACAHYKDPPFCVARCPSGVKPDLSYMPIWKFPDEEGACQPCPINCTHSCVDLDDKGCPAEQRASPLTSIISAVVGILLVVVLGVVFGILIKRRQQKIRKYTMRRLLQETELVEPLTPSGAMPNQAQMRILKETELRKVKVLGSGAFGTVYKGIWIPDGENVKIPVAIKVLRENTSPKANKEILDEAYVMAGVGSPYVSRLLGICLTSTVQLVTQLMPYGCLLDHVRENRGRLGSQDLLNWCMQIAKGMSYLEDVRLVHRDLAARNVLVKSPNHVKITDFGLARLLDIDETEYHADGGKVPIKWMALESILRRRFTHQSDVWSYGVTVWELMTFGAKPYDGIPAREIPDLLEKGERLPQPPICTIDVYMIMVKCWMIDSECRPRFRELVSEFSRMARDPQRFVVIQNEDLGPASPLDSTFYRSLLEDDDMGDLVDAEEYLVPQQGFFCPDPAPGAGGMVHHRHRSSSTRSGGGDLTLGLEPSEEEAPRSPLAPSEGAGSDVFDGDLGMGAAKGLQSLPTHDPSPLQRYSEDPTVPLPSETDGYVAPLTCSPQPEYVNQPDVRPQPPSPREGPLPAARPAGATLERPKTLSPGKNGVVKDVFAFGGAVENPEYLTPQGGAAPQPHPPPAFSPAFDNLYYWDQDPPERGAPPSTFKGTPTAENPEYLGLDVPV

The term viability denotes a read-out of living cells in per cent, often relative to untreated cells. As usually defined, the inhibition is the relative decrease from the control value, in per cent. Consider `CC(=O)N1c2c(cc(Br)cc2S(=O)(=O)N2CCN(c3ccccn3)CC2)CC1C` (stereo not drawn), for which the viability in assay [1] is 80.5%; in assay [3], 80.5% (inactive); in assay [4], 64.9% (inactive); in [5] it was 86.6% (inactive); in assay [6] (setting [16]) it was 90.2%; in assay [6] (setting [17]) it was 86.6%. Besides, the results for the viability in assay [12] and in assay [13] were 99.1% (inactive) and 95.6% (inactive), respectively. Besides, in assay [2], the Her2 level was 106% (inactive). The differential viability (reversal) in assay [6] (H69AR cells + 2 uM doxorubicin) was -3.56% (inactive). Moreover, the inhibition in [7] is -1.05% (inactive); in [8], 24.6% (inactive); in assay [14], 0.77% (inactive). The growth inhibition in assay [9] is 6.66% (inactive); in assay [10] it was 1.97% (inactive). The viability increase in [11] was 1.49% (inactive). Further, the RAM network inhibition in [15] is 0.3% (inactive).

With `CCCSCCCNC(=O)Cn1cc2c(n1)CCC(C)C2` (stereo not drawn), the viability was 99.5% in assay [1]; 99.5% (inactive) in assay [3]; 101% (inactive) in assay [4]; 98.8% (inactive) in assay [5]; 91% in assay [6] (setting [16]); 98.8% in assay [6] (setting [17]). Besides, the figures for the viability in assay [12] and in assay [13] were 102% (inactive) and 95.7% (inactive), respectively. The Her2 level in [2] is 106% (inactive). Further, the differential viability (reversal) in assay [6] (H69AR cells + 2 uM doxorubicin) is 7.85% (inactive). Further, the inhibition in [7] is 4.49% (inactive); in [8] it was -0.67% (inactive); in assay [14], 0.775% (inactive). In addition, the growth inhibition in [9] is 3.59% (inactive); in [10], 1.5% (inactive). In [11], the viability increase is -0.9% (inactive). Besides, the RAM network inhibition in [15] is 1.33% (inactive).

As to `C=CCSc1nnc(Cc2c(C)[nH]c3ccccc23)o1`, the viability is 90.5% in assay [1]; 90.5% (inactive) in assay [3]; 84.7% (inactive) in assay [4]; 92.2% (inactive) in assay [5]; 85.3% in [6] (setting [16]); 92.2% in assay [6] (setting [17]). The viability is 99.7% (inactive) in [12] and 99.5% (inactive) in [13]. The Her2 level in assay [2] was 96% (inactive). Also, the differential viability (reversal) in assay [6] (H69AR cells + 2 uM doxorubicin) is 6.96% (inactive). In addition, the inhibition in assay [7] was -3.87% (inactive); in [8], -2.5% (inactive); in assay [14], -0.545% (inactive). Also, the growth inhibition in assay [9] is 1.6% (inactive); in [10] it was 3.4% (inactive). In addition, in assay [11], the viability increase is -0.66% (inactive). Also, the RAM network inhibition in assay [15] is 1.36% (inactive).

For `COc1cccc(-n2c(SCC(=O)Nc3cc(C)on3)nc3c([nH]c4ccccc43)c2=O)c1`, the viability in assay [1] is 76%; in [3] it was 76% (inactive); in [4], 61.5% (inactive); in assay [5] it was 66.4% (inactive); in assay [6] (setting [16]) it was 82.6%; in assay [6] (setting [17]), 66.4%. The viability in assay [12] is 82% (inactive); in [13] it was 73.8% (inactive). Besides, the Her2 level in [2] was 90.5% (inactive). For the same compound, the differential viability (reversal) in assay [6] (H69AR cells + 2 uM doxorubicin) is -16.2% (inactive). The inhibition was -4.53% (inactive) in [7], -0.67% (inactive) in assay [8] and 2.33% (inactive) in assay [14]. Further, the growth inhibition was -3.05% (inactive) in [9] and -0.53% (inactive) in assay [10]. Besides, in [11], the viability increase is -4.78% (inactive). Besides, the RAM network inhibition in [15] was 1.62% (inactive).

On to `Cc1c(C(=O)OCCOC(C)C)[nH]c2c1C(=O)CC(c1ccco1)C2` (stereo not drawn), for which the viability is 81% in assay [1]; 81% (inactive) in assay [3]; 50.2% (inactive) in assay [4]; 38.3% (active) in [5]; 72.7% in [6] (setting [16]); 38.3% in assay [6] (setting [17]). In addition, the results for the viability in [12] and in assay [13] were 17.1% (active) and 17.8% (active), respectively. The Her2 level in [2] was 73% (inactive). Also, the differential viability (reversal) in [6] (H69AR cells + 2 uM doxorubicin) was -34.4% (inactive). The inhibition was 1.47% (inactive) in assay [7], -4.59% (inactive) in [8] and 0.735% (inactive) in assay [14]. Also, the growth inhibition in assay [9] is -3.61% (inactive); in [10] it was -3.07% (inactive). Also, the viability increase in assay [11] is -4.69% (inactive). In addition, the RAM network inhibition in assay [15] is -1.95% (inactive).

Take `CCOC(=O)C(C(=O)OCC)C(C)C#CCN1CCCCC1` (stereo not drawn): the viability in assay [1] is 91.5%; in assay [3], 91.5% (inactive); in assay [4], 87.2% (inactive); in assay [5] it was 90.4% (inactive); in [6] (setting [16]) it was 89.2%; in [6] (setting [17]) it was 90.4%. For the same compound, the viability in assay [12] is 93.9% (inactive); in [13], 97% (inactive). The Her2 level in assay [2] is 116% (inactive). The differential viability (reversal) in assay [6] (H69AR cells + 2 uM doxorubicin) is 1.13% (inactive). Besides, the inhibition in assay [7] was -3.08% (inactive); in [8], -5.5% (inactive); in assay [14], -0.12% (inactive). In addition, the growth inhibition in assay [9] was -2.21% (inactive); in [10] it was -1.49% (inactive). Besides, in assay [11], the viability increase is -2.18% (inactive). Also, the RAM network inhibition in [15] was 7.5% (inactive).

For the compound `Cc1c(C)c2ccc(OC3CCCCC3=O)cc2oc1=O` (stereo not drawn), the viability in assay [1] is 100%; in assay [3], 100% (inactive); in [4], 82.6% (inactive); in assay [5] it was 85.8% (inactive); in assay [6] (setting [16]) it was 75.4%; in assay [6] (setting [17]) it was 85.8%. Besides, the viability in [12] was 104% (inactive); in [13] it was 101% (inactive). Also, in assay [2], the Her2 level was 112% (inactive). Further, the differential viability (reversal) in [6] (H69AR cells + 2 uM doxorubicin) was 10.4% (inactive). The inhibition in assay [7] was -1.92% (inactive); in assay [8], -2.67% (inactive); in [14], 0.48% (inactive). Also, the growth inhibition in assay [9] was -16.6% (inactive); in [10] it was -7.25% (inactive). Further, the viability increase in assay [11] is 0.57% (inactive). The RAM network inhibition in assay [15] was 1.93% (inactive).

As to `COc1ccc(NC(=O)C2CCCCN2S(=O)(=O)c2ccc(F)cc2)cc1` (stereo not drawn), the viability is 91% in assay [1]; 91% (inactive) in assay [3]; 91.4% (inactive) in assay [4]; 89.2% (inactive) in assay [5]; 101% in [6] (setting [16]); 89.2% in assay [6] (setting [17]). Besides, the viability in assay [12] was 83.5% (inactive); in assay [13], 88% (inactive). In [2], the Her2 level was 93% (inactive). Besides, the differential viability (reversal) in [6] (H69AR cells + 2 uM doxorubicin) was -12.1% (inactive). For the same compound, the figures for the inhibition in assay [7], in assay [8] and in [14] were -7.47% (inactive), 1% (inactive) and 1.19% (inactive), respectively. Further, the figures for the growth inhibition in assay [9] and in [10] were -18.5% (inactive) and -18.4% (inactive), respectively. The viability increase in assay [11] was -1.3% (inactive). Also, in assay [15], the RAM network inhibition is 5.45% (inactive).

As for `COc1ccc(NC(=O)c2cnc3n(c2=O)CCS3)cc1OC`, the viability in assay [1] was 112%; in assay [3], 112% (inactive); in assay [4], 88.2% (inactive); in assay [5], 95.7% (inactive); in assay [6] (setting [16]) it was 83.9%; in [6] (setting [17]) it was 95.7%. Also, the viability in [12] is 109% (inactive); in [13], 103% (inactive). For the same compound, in [2], the Her2 level was 106% (inactive). For the same compound, the differential viability (reversal) in assay [6] (H69AR cells + 2 uM doxorubicin) is 11.8% (inactive). Further, the inhibition was -3.07% (inactive) in assay [7], -4.59% (inactive) in [8] and 2.45% (inactive) in assay [14]. Moreover, the growth inhibition is -14.6% (inactive) in [9] and -5.98% (inactive) in assay [10]. Also, the viability increase in [11] was 1.5% (inactive). Besides, the RAM network inhibition in [15] is 7.24% (inactive).
